Experimental findings from PubChem BioAssay are described below.

The source made the active and inactive calls.

For assay [1], the system named is PRMT1 (protein arginine N-methyltransferase 1). The experiment in a line: PRMT1 binders on small-molecule microarrays, primary screen, biochemical, small-molecule microarray, 635 nm fluorescence (AID 1088).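 Note: binding of Prmt1 protein to compounds spotted on small-molecule microarray slides.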 Conditions: small-molecule microarray binding, higher = more signal.
Assay [2] in a line: yeast growth modulation, basal conditions, primary screen, YJM789 clinical isolate, OD600, 24 h (AID 1089).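 Note: growth of clinical yeast isolate S. cerevisiae YJM 789 seeded 1000 cells per well; test concentration not given here.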 The conditions noted are these: S. cerevisiae YJM789 growth, higher = more signal, called active from +8 up or from −8 down.
The nature of assay [3]: fission yeast growth modulation, primary screen, strain 972, OD600, 24 h, no modulator (AID 1090).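 Note: basal condition with compound alone and no growth modifier present; test concentration not given here.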 Conditions: S. pombe 972 growth, higher = more signal, called active from +8 up or from −8 down.
Assay [4] in a line: S. cerevisiae growth modulation with rapamycin, primary screen, strain BY4716, OD600, 96 h (AID 1091). Note: test concentration not given here. Conditions: higher = more signal, called active from +8 up or from −8 down.
Assay [5] addresses Torsin-1A-interacting protein 2 (Homo sapiens) (UniProt Q8NFQ8). The experiment in a line: LULL1 binders on small-molecule microarray, primary screen, cell lysate, human LULL1 lysate, 635/667 nm fluorescence (AID 1092).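 Note: probe is lysate of COS7 cells overexpressing human LULL1; score merges per-feature 667 nm fluorescence with signal-to-noise.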 The conditions noted are these: hLULL1 lysate binding, 635 nm fluorescence, higher = more signal.
The nature of assay [6]: E. coli growth modulation, two-sided OD650, primary screen, E. coli filamentation project, strain DRC41, 24 h (AID 1093).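 Note: MC1000 strain lacking acrAB efflux and sulA so SOS filamentation is blocked; test concentration not given here.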 The conditions noted are these: OD650, 24 h, higher = more signal, called active from +8 up or from −8 down.
A short description of assay [7]: small-molecule microarray binders of probe aLefty2, primary screen, biochemical, biotinylated probe, 635/667 nm fluorescence (AID 1094).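 Note: score merges spot fluorescence near 667 nm with spot signal-to-noise ratio.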 Conditions: higher = more signal.
The test system of assay [8] is Noggin (protein binding on small-molecule microarray). The experiment in a line: Noggin binders on small-molecule microarray, primary screen, biochemical, 635/667 nm fluorescence (AID 1095).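 Note: score merges 667 nm feature fluorescence with signal to noise over triplicate slides.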 Conditions: 635 nm fluorescence, higher = more signal.
The target in assay [9] is Neurogenic locus notch homolog protein 3 (Homo sapiens) (UniProt Q9UM47). The experiment in a line: NOTCH3 binders on small-molecule microarray, primary screen, biochemical, 635/667 nm fluorescence (AID 1096). The conditions noted are these: NOTCH3 binding, 635 nm fluorescence, higher = more signal.
Assay [10] can be described thus: small-molecule microarray binders of probe aEGFR, primary screen, biochemical, biotinylated probe, 635/667 nm fluorescence (AID 1097).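 Note: probe is a biotinylated anti-EGFR antibody binding compounds printed on slides; score combines fluorescence near 667 nm and signal to noise of each spot.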 Conditions: higher = more signal.
The subject of assay [11] is Plasmodium falciparum Sir2 (PF13_0152, Sir2A). Put plainly: pfSir2 binders on small-molecule microarrays, primary screen, biochemical, small-molecule microarray, 635 nm fluorescence (AID 1098).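 Note: score merges spot fluorescence intensity with its signal-to-noise ratio.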 Conditions: small-molecule microarray binding, fluorescence 635 nm; higher = more signal.
Assay [12] in a line: small-molecule microarray binders of probe aDKK1, primary screen, biochemical, biotinylated probe, 635/667 nm fluorescence (AID 1099).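 Note: score merges 667nm spot fluorescence with signal to noise across triplicate slides; reference of the scale not given here.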 The conditions noted are these: higher = more signal.
Assay [13] is described as follows: small-molecule microarray binders of probe aCHRDL2, primary screen, biochemical, biotinylated probe, 635/667 nm fluorescence (AID 1100). The conditions noted are these: higher = more signal.
Assay [14] can be described thus: splicing luciferase reporter signal modulators, primary screen, spliceosome inhibition project, cell-based, HEK293, splice +/- reporter (AID 1101).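 Note: HEK293 cells carrying a splicing-competent luciferase reporter gene; test concentration not given here.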 Conditions: luminescence, 24 h, higher = more signal, called active from +8 up or from −8 down.
The target of assay [15] is Fibroblast growth factor 10 (Homo sapiens) (UniProt O15520). The experiment in a line: FGF10 binders on small-molecule microarrays, primary screen, biochemical, small-molecule microarray, 635 nm fluorescence (AID 1102). Conditions: FGF10 binding, fluorescence 635 nm, higher = more signal.
The test system of assay [16] is glycogen synthase kinase-3 (GSK3A per assay name; protocol says GSK3B). The experiment in a line: GSK3 binders on small-molecule microarrays, primary screen, biochemical, small-molecule microarray, 635 nm fluorescence, GSK3A (AID 1103). Note: the record names both GSK3A and GSK3B. The conditions noted are these: small-molecule microarray binding, fluorescence 635 nm; higher = more signal.
Assay [17] has as its target Epidermal growth factor receptor (Homo sapiens) (UniProt P00533). The experiment in a line: EGFR binders on small-molecule microarrays, primary screen, biochemical, small-molecule microarray, 635 nm fluorescence (AID 1104).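 Note: score merges 667 nm emission intensity with spot signal to noise over triplicate slides.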 Conditions: EGFR binding, higher = more signal.
Assay [18] addresses Follistatin-related protein 3 (Homo sapiens) (UniProt O95633). Put plainly: FSTL3 binders on small-molecule microarrays, primary screen, biochemical, small-molecule microarray, 635 nm fluorescence (AID 1105).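 Note: score merges emission near 667 nm and signal to noise per printed spot across three slides.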 The conditions noted are these: FSTL3 binding, higher = more signal.
The target in assay [19] is Dickkopf-related protein 1 (Homo sapiens) (UniProt O94907). The experiment in a line: DKK1 binders on small-molecule microarrays, primary screen, biochemical, small-molecule microarray, 635 nm fluorescence scan (AID 1106).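 Note: score merges emission near 667 nm with signal to noise over three replicate slides.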 Conditions: DKK1 binding, higher = more signal.
Assay [20] has as its system Inhibin beta A chain (activin A). The experiment in a line: INHBA (activin A) binders on microarrays, primary screen, biochemical, small-molecule microarray, 635 nm fluorescence scan (AID 1107).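 Note: mouse activin A protein probed at 4.33 µg/mL on printed slides; score merges bound-protein fluorescence near 667 nm with spot signal-to-noise.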 The conditions noted are these: small-molecule microarray binding, higher = more signal.

Torsin-1A-interacting protein 2 (Homo sapiens), sequence (Q8NFQ8 whole entry, looked up): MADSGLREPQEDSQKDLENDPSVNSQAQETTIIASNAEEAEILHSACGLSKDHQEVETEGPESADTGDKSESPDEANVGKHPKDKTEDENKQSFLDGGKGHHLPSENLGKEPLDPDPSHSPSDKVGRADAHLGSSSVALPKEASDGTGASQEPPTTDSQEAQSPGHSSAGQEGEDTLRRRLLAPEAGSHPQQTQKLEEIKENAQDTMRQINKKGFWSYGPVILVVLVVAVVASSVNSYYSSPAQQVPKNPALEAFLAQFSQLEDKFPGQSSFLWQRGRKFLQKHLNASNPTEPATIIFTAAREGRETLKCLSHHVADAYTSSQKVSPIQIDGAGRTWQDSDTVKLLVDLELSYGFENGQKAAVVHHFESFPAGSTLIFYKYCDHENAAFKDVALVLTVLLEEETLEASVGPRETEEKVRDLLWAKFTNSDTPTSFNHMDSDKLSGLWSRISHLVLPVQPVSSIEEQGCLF
Follistatin-related protein 3 (Homo sapiens), sequence (O95633 whole entry, looked up): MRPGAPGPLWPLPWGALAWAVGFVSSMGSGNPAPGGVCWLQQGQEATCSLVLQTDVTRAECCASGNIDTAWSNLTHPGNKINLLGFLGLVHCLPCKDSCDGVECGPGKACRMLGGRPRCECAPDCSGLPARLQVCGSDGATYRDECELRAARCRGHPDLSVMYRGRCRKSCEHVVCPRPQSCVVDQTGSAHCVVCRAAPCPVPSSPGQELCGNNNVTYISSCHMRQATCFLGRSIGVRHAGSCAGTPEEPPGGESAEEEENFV
Epidermal growth factor receptor (Homo sapiens), sequence (P00533 whole entry, looked up): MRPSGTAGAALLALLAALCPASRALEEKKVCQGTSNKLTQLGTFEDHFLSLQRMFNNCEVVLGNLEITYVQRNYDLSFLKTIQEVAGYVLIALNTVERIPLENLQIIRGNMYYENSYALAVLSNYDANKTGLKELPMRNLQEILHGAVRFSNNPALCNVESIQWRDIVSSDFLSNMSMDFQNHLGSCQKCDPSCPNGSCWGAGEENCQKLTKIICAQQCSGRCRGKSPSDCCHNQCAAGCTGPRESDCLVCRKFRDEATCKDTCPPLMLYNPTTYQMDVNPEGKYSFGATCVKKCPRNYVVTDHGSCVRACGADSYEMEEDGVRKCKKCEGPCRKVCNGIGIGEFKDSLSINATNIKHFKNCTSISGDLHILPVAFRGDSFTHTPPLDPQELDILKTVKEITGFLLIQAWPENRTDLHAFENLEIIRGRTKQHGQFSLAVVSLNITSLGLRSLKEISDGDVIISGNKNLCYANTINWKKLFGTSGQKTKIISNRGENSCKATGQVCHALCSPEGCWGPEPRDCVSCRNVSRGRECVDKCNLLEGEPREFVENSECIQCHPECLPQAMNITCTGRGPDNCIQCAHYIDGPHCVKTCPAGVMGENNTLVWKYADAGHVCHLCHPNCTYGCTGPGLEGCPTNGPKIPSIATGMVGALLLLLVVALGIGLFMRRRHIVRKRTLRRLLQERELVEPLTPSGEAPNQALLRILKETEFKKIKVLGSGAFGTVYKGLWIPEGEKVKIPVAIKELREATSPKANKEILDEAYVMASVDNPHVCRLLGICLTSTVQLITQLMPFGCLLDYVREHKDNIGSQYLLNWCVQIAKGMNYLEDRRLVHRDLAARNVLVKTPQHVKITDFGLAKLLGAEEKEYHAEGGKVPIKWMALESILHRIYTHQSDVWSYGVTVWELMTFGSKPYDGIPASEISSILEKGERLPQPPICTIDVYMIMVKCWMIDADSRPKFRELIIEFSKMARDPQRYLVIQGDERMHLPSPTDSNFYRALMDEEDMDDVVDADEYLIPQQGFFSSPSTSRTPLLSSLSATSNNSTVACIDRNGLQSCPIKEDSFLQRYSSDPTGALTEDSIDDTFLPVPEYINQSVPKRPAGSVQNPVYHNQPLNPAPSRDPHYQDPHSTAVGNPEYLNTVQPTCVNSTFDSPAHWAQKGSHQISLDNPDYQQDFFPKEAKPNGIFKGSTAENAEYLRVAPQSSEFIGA
Neurogenic locus notch homolog protein 3 (Homo sapiens), sequence (Q9UM47 whole entry, looked up): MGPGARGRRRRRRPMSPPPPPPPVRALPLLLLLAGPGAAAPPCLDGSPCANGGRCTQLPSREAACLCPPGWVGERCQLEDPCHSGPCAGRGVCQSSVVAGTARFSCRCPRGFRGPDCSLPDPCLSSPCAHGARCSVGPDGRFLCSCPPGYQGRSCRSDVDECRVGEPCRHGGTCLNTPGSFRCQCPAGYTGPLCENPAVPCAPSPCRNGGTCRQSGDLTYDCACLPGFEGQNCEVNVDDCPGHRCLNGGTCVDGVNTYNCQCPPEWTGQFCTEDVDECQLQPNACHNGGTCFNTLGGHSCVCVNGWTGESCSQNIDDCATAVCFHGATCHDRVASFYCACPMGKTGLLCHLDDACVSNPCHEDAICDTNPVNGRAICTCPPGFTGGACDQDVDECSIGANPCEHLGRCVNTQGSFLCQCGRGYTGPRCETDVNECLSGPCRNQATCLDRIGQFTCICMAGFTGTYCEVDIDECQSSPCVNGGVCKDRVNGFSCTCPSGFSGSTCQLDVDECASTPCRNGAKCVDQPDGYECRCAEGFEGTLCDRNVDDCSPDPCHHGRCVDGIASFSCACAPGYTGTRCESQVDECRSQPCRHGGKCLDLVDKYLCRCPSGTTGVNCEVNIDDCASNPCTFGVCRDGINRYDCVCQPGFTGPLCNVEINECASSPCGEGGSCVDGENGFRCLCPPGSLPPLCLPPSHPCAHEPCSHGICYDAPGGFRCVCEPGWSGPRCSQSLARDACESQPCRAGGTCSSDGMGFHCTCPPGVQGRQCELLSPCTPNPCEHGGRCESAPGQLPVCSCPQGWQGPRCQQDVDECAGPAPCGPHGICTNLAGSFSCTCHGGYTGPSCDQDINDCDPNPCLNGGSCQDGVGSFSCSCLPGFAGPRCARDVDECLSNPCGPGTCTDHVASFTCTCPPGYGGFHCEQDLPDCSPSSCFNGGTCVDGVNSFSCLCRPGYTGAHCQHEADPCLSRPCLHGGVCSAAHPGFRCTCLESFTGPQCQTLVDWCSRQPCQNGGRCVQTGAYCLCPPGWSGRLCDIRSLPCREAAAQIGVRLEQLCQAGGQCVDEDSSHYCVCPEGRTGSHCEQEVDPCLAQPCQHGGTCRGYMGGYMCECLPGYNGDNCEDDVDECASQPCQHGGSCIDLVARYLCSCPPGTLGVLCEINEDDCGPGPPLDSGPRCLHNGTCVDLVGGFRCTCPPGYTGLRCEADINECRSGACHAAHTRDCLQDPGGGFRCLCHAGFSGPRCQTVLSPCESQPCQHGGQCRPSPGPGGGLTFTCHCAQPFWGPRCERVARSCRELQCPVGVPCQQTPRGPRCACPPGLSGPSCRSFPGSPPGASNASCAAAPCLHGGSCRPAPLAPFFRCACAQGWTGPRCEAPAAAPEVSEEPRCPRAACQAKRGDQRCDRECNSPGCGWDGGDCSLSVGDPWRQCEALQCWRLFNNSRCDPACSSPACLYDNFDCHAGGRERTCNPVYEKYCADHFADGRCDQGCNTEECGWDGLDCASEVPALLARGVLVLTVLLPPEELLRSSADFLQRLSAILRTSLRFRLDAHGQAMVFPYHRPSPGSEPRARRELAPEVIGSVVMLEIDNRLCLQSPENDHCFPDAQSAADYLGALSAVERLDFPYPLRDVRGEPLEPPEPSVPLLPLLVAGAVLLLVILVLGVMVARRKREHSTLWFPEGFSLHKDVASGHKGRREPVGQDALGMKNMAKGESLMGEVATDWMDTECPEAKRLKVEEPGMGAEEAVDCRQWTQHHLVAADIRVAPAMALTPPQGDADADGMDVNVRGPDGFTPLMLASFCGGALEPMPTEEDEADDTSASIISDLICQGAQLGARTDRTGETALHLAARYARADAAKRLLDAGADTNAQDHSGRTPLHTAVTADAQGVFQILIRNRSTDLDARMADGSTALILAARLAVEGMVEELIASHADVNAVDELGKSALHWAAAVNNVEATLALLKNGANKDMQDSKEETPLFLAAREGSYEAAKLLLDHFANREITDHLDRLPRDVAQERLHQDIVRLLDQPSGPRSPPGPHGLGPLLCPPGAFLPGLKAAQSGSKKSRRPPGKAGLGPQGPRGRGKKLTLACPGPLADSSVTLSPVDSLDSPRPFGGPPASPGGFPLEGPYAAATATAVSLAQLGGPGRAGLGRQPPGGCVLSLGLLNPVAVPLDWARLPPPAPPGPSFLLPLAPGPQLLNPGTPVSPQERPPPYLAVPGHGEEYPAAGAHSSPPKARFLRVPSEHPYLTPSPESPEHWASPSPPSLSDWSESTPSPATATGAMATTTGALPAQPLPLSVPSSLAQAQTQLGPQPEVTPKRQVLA
Dickkopf-related protein 1 (Homo sapiens), sequence (O94907 whole entry, looked up): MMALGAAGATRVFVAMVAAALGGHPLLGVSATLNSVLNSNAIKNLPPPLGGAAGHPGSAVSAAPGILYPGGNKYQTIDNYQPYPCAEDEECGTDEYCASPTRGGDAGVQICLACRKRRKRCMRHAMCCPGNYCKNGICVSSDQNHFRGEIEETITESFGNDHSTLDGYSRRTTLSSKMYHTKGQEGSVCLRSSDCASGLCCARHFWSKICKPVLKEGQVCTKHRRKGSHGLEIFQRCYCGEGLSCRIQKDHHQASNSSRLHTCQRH
Fibroblast growth factor 10 (Homo sapiens), sequence (O15520 whole entry, looked up): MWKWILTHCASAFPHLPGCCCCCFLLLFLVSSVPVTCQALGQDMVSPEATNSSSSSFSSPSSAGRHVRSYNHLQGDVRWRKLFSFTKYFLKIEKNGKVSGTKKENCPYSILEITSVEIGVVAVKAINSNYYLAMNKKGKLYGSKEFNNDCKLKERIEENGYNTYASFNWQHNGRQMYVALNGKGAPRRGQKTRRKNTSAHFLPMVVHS

As to `C=C(CCCC)C(=O)CC[C@@H](OC(C)=O)c1cccc(OCCO)c1`, the composite z-score was 0.468 in assay [1]; 0.0116 in assay [5]; -0.193 in [7]; 1.54 in assay [8]; 0.165 in [9]; -0.192 in [10]. Also, the composite z-score is 1.12 in [11]; -0.278 in [12]; -0.654 in assay [13]; 0.195 in assay [15]; -0.249 in assay [16]; -0.161 in assay [17]. Moreover, the values for the composite z-score in [18], in assay [19] and in assay [20] were 0.158, 0.329 and 0.474, respectively. In addition, the z-score was -24.3 (active) in [2]; -20.6 (active) in assay [3]; -3.92 (inactive) in assay [4]; -0.139 (inactive) in assay [6]; 0.726 (inactive) in [14].

Take `CCCCCCc1nc(CCCc2cc3c(c(CCCCCC)n2)[Si](C(C)C)(C(C)C)O[C@H]3c2ccccc2)cc2c1[Si](C(C)C)(C(C)C)O[C@H]2c1ccccc1`: the composite z-score in assay [1] is 0.0913; in assay [5] it was -0.769; in assay [7], -0.233; in [8] it was 0.522; in assay [9], 0.279; in assay [10] it was -0.11. Besides, the composite z-score was -0.509 in [11]; -0.259 in assay [12]; -0.21 in [13]; 0.0736 in [15]; -0.401 in [16]; 0.123 in assay [17]. The composite z-score in [18] turned out to be 0.0624; in assay [19], 0.476; in [20], 0.656. The z-score was -0.449 (inactive) in assay [2]; -0.643 (inactive) in [3]; -0.146 (inactive) in [4]; -1.43 (inactive) in assay [6]; -1.11 (inactive) in assay [14].

Take `COc1ccc(CCNC(=O)[C@@H]2c3ccccc3C(=O)N(c3ccc(C)cn3)[C@H]2c2ccc(CO)cc2)cc1`: the composite z-score in assay [1] is 0.11; in assay [5], 3.23; in [7], 0.121; in assay [8], -1.16; in [9] it was -1.21; in assay [10], -0.404. For the same compound, the composite z-score in assay [11] was 1.73; in assay [12], 0.263; in [13], 1.19; in [15] it was -1.06; in assay [16] it was -0.37; in [17], -1.68. The figures for the composite z-score in assay [18], in assay [19] and in assay [20] were -1.16, -2.4 and -0.082, respectively. For the same compound, the z-score in [2] was -1.5 (inactive); in [3], -0.436 (inactive); in assay [4] it was -1.15 (inactive); in [6], 0.604 (inactive); in [14], -0.403 (inactive).

Turning to `O=C1[C@H]2[C@H]3[C@H](O)[C@H](O)CC(=NOC[C@@H](O)COCc4ccco4)[C@H]3CC[C@H]2C(=O)N1C1CCCCC1`, the composite z-score is 1.1 in [1]; -0.522 in assay [5]; -0.0841 in assay [7]; 1.19 in assay [8]; 0.214 in [9]; -0.0141 in assay [10]. The composite z-score in assay [11] was 0.508; in [12] it was -0.565; in assay [13] it was -1.6; in assay [15], 0.0351; in [16], 1.16; in [17] it was 0.623. Further, the results for the composite z-score in assay [18], in [19] and in assay [20] were 0.499, 0.942 and 1.31, respectively. In addition, the z-score in assay [2] is 0.432 (inactive); in assay [3], -0.299 (inactive); in [4] it was 0.356 (inactive); in [6], -0.263 (inactive); in assay [14], -1.13 (inactive).

As to `CO[C@@H]1COC(=O)CC=C[C@@H](C)[C@@H]2C=C[C@@H](O)[C@@H](COC(=O)CC=C[C@H]1C)O2`, the composite z-score in assay [1] was 1.44; in assay [5], -0.284; in assay [7], -0.19; in assay [8] it was 1.29; in assay [9], 0.0667; in assay [10] it was -0.0112. The composite z-score is 0.661 in assay [11]; -0.325 in [12]; -1.08 in [13]; 0.954 in assay [15]; 0.524 in assay [16]; 0.935 in assay [17]. The values for the composite z-score in assay [18], in assay [19] and in assay [20] were 1.48, 0.804 and 1.12, respectively. Besides, the z-score in [2] is -1.85 (inactive); in assay [3], -0.862 (inactive); in assay [4], -0.562 (inactive); in assay [6], -0.552 (inactive); in assay [14] it was -0.953 (inactive).
